Nine sequences from PMC8384837, “Expanding the binding specificity for RNA recognition by a PUF domain” can be followed below.

Assay in all cases: yeast three-hybrid, YBZ-1, SC-Leu-His + 0.5 mM 3-AT, 4 days
Holding throughout (details): tags: N-Gal4 AD-HA kept; label: inside an RPR1-promoter hybrid RNA with tandem MS2 sites; ssRNA

Experiment [1] concerns the target PUM1 PUF domain R4-NRS (Homo sapiens, UniProt Q14671 828-1176, H972R;Q975S). In outline:
(§1)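 Each repeat of the Pumilio-1 PUF domain was randomized at its three base-contacting residues, and these libraries were co-expressed from a centromeric plasmid with matching RNA elements in strain YBZ-1. After four days on SC-Leu (input) or SC-Leu-His + 0.5 mM 3-AT (selection), the repeat regions were PCR-amplified and Illumina-sequenced. The interaction score compares variant frequency between input and selection as a log change, computed in log2 with a pseudocount of 1 for absent variants.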

For experiment [2], the target named is PUM1 PUF domain R4-MPC (Homo sapiens, UniProt Q14671 828-1176, N971M;H972P;Q975C). In outline:
as §1

Experiment [3] deals with PUM1 PUF domain R4-WST (Homo sapiens, UniProt Q14671 828-1176, N971W;H972S;Q975T). A digest of the protocol: as §1
PUM1 PUF domain R4-WST, sequence (Q14671 828-1176 N971W/H972S/Q975T): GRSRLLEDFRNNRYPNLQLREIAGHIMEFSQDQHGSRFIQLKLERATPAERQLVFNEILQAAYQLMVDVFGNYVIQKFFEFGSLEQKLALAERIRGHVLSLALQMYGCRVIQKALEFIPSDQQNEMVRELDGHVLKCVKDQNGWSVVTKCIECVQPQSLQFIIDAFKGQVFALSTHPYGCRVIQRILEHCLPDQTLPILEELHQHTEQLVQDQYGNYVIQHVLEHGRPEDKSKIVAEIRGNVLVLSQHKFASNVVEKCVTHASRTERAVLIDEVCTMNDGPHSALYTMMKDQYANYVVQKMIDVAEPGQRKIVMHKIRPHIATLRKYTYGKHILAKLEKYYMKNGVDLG
For experiment [4], the target named is PUM1 PUF domain R4-PFF (Homo sapiens, UniProt Q14671 828-1176, N971P;H972F;Q975F). In outline:
as §1

Experiment [5] deals with PUM1 PUF domain R1-RTT (Homo sapiens, UniProt Q14671 828-1176, S863R;R864T;Q867T). A digest of the protocol:
as §1

The target of experiment [6] is PUM1 PUF domain R8-RFW (Homo sapiens, UniProt Q14671 828-1176, N1122R;Y1123F;Q1126W). In outline: as §1
PUM1 PUF domain R8-RFW, sequence (Q14671 828-1176 N1122R/Y1123F/Q1126W): as the sequence (Q14671 828-1176 N971W/H972S/Q975T) above, with W144N, S145H, T148Q, N295R, Y296F, Q299W counted along it
Experiment [7] addresses PUM1 PUF domain R2-LWH (Homo sapiens, UniProt Q14671 828-1176, N899L;Y900W;Q903H). A digest of the protocol:
as §1

Experiment [8] has as its target PUM1 PUF domain R5-GHL (Homo sapiens, UniProt Q14671 828-1176, C1007G;R1008H;Q1011L). A digest of the protocol: as §1
Experiment [9] concerns the target PUM1 PUF domain R8-QFK (Homo sapiens, UniProt Q14671 828-1176, N1122Q;Y1123F;Q1126K). A digest of the protocol: as §1
Experiment [10] has as its target PUM1 PUF domain R7-KQC (Homo sapiens, UniProt Q14671 828-1176, S1079K;N1080Q;E1083C). A digest of the protocol:
as §1

PUM1 PUF domain R4-PFF, sequence (Q14671 828-1176 N971P/H972F/Q975F): as the sequence (Q14671 828-1176 N971W/H972S/Q975T) above, with W144P, S145F, T148F counted along it
PUM1 PUF domain R5-GHL, sequence (Q14671 828-1176 C1007G/R1008H/Q1011L): as the sequence (Q14671 828-1176 N971W/H972S/Q975T) above, with W144N, S145H, T148Q, C180G, R181H, Q184L counted along it
PUM1 PUF domain R2-LWH, sequence (Q14671 828-1176 N899L/Y900W/Q903H): as the sequence (Q14671 828-1176 N971W/H972S/Q975T) above, with N72L, Y73W, Q76H, W144N, S145H, T148Q counted along it
PUM1 PUF domain R4-NRS, sequence (Q14671 828-1176 H972R/Q975S): as the sequence (Q14671 828-1176 N971W/H972S/Q975T) above, with W144N, S145R, T148S counted along it
PUM1 PUF domain R7-KQC, sequence (Q14671 828-1176 S1079K/N1080Q/E1083C): as the sequence (Q14671 828-1176 N971W/H972S/Q975T) above, with W144N, S145H, T148Q, S252K, N253Q, E256C counted along it
PUM1 PUF domain R4-MPC, sequence (Q14671 828-1176 N971M/H972P/Q975C): as the sequence (Q14671 828-1176 N971W/H972S/Q975T) above, with W144M, S145P, T148C counted along it
PUM1 PUF domain R1-RTT, sequence (Q14671 828-1176 S863R/R864T/Q867T): as the sequence (Q14671 828-1176 N971W/H972S/Q975T) above, with S36R, R37T, Q40T, W144N, S145H, T148Q counted along it
PUM1 PUF domain R8-QFK, sequence (Q14671 828-1176 N1122Q/Y1123F/Q1126K): as the sequence (Q14671 828-1176 N971W/H972S/Q975T) above, with W144N, S145H, T148Q, N295Q, Y296F, Q299K counted along it

As to “GGCUAGAACUAGUGGAUCCCCCGGCGCCCGGCGGCUCGAGCCCGGGUAAGUGUAUAUAGUCUGCAUGCCGCCGGGCGCCAUGCCUGCAGGUCGACUCUAGAAAACAUG”, the binding signal in [1] is 2.58 log2 enrichment (interaction score); in [2] it was 3.15 log2 enrichment (interaction score); in [3], 2.45 log2 enrichment (interaction score); in experiment [4], 7.66 log2 enrichment (interaction score). “GGCUAGAACUAGUGGAUCCCCCGGCGCCCGGCGGCUCGAGCCCGGGUAAGUGUAAAUGGUCUGCAUGCCGCCGGGCGCCAUGCCUGCAGGUCGACUCUAGAAAACAUG”: the binding signal in [5] was 3.14 log2 enrichment (interaction score). “GGCUAGAACUAGUGGAUCCCCCGGCGCCCGGCGGCUCGAGCCCGGGUAAGUGUAAAUAGUCUGCAUGCCGCCGGGCGCCAUGCCUGCAGGUCGACUCUAGAAAACAUG”: the binding signal was 4.68 log2 enrichment (interaction score) in experiment [6]; 2.74 log2 enrichment (interaction score) in experiment [7]; 4.22 log2 enrichment (interaction score) in experiment [8]; 0.36 log2 enrichment (interaction score) in [3]; 5.26 log2 enrichment (interaction score) in experiment [4]. Regarding “GGCUAGAACUAGUGGAUCCCCCGGCGCCCGGCGGCUCGAGCCCGGGUAAGUGUAAAAAGUCUGCAUGCCGCCGGGCGCCAUGCCUGCAGGUCGACUCUAGAAAACAUG”, the binding signal in [7] was 7.08 log2 enrichment (interaction score).

Turning to “GGCUAGAACUAGUGGAUCCCCCGGCGCCCGGCGGCUCGAGCCCGGGUAAGUGUUAAUAGUCUGCAUGCCGCCGGGCGCCAUGCCUGCAGGUCGACUCUAGAAAACAUG”, the binding signal in experiment [8] is 3.73 log2 enrichment (interaction score).

“GGCUAGAACUAGUGGAUCCCCCGGCGCCCGGCGGCUCGAGCCCGGGUAAGCGUAAAUAGUCUGCAUGCCGCCGGGCGCCAUGCCUGCAGGUCGACUCUAGAAAACAUG”: the binding signal in experiment [6] is 6.4 log2 enrichment (interaction score); in experiment [9], 4.17 log2 enrichment (interaction score). In the case of “GGCUAGAACUAGUGGAUCCCCCGGCGCCCGGCGGCUCGAGCCCGGGUAAGUCUAAAUAGUCUGCAUGCCGCCGGGCGCCAUGCCUGCAGGUCGACUCUAGAAAACAUG”, in [10], the binding signal is 2.83 log2 enrichment (interaction score). In the case of “GGCUAGAACUAGUGGAUCCCCCGGCGCCCGGCGGCUCGAGCCCGGGUAAGUGUACAUAGUCUGCAUGCCGCCGGGCGCCAUGCCUGCAGGUCGACUCUAGAAAACAUG”, the binding signal in experiment [4] is 3.52 log2 enrichment (interaction score). For “GGCUAGAACUAGUGGAUCCCCCGGCGCCCGGCGGCUCGAGCCCGGGUAAGUGUGAAUAGUCUGCAUGCCGCCGGGCGCCAUGCCUGCAGGUCGACUCUAGAAAACAUG”, in experiment [8], the binding signal is 2.8 log2 enrichment (interaction score).
